# Data from PubChem BioAssay.
# Calls of active or inactive are those of the source.
# Columns and labels:
# [1] = E. coli DRC41 culture turbidity changes, primary screen, E. coli filamentation inducer project, strain DRC41, OD650, 48 h (AID 1152);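 further: E. coli MC1000 strain DRC41 lacking acrAB efflux pump and sulA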; conditions: E. coli DRC41 (acrAB sulA), higher = more signal, called active from +8 up or from −8 down
# [2] = small-molecule binders of probe aLefty1, primary screen, biochemical, small-molecule microarray, 635/667 nm fluorescence (AID 1153); conditions: higher = more signal;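 further: score merges spot fluorescence with signal-to-noise ratio from the scanned slide images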
# [3] = PSAC antagonists in infected red cells, primary screen, cell-based, P. falciparum Indochina, OD700, 1 h (AID 1154); conditions: P. falciparum Indochina infected RBC osmotic lysis, higher = more signal, called active from +8 up or from −8 down
# [4] = PSAC antagonists in infected red cells, primary screen, cell-based, P. falciparum Indochina, OD700, 2 h (AID 1155);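 further: lysis reports solute entry through the parasite surface anion channel PSAC; channel blockers reduce lysis of infected cells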; conditions: P. falciparum Indochina infected erythrocytes, osmotic lysis OD700; higher = more signal, called active from +8 up or from −8 down
# [5] = osmotic lysis modulators in infected erythrocytes, primary screen, PSAC antagonist project, cell-based, P. falciparum Indochina, OD700, 3 h (AID 1156); conditions: higher = more signal, called active from +8 up or from −8 down
# [6] = PSAC antagonists in infected red cells, primary screen, cell-based, P. falciparum Indochina, OD700, 18 h (AID 1157); conditions: P. falciparum Indochina infected erythrocytes, osmotic lysis OD700, 18 h; higher = more signal, called active from +8 up or from −8 down
# [7] = modulators of S6 phosphorylation in cells, primary screen, cell-based, A549, cytoblot, luminescence, serum-stimulated (AID 1158); conditions: A549 phospho-S6 cytoblot, 5 h, higher = more signal;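 further: serum-stimulated A549 lung adenocarcinoma cells; signal is phosphorylated S6 detected by cytoblot immunostaining with HRP secondary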
# [8] = molecular target: NADPH oxidase 2 (Homo sapiens) (UniProt P04839); test: NOX2-dependent H2O2 signal modulators, primary screen, NOX inhibitor project, cell-based, HEK293-NOX2, PMA-stimulated, Amplex Red fluorescence (AID 1159); conditions: 45 min, higher = more signal, called active from +8 up or from −8 down; further: test concentration not given here
# [9] = molecular target: NADPH oxidase 4 (Homo sapiens) (UniProt Q9NPH5); test: NOX4-dependent H2O2 signal modulators, primary screen, NOX inhibitor project, cell-based, HEK293-NOX4, tetracycline-induced, Amplex Red fluorescence (AID 1160); conditions: 45 min, higher = more signal, called active from +8 up or from −8 down
# [10] = molecular target: NADPH oxidase 5 (Homo sapiens) (UniProt Q96PH1); test: NOX5-dependent H2O2 signal modulators, primary screen, NOX inhibitor project, cell-based, HEK293-NOX5, Amplex Red fluorescence (AID 1161); conditions: HEK293-NOX5, ionomycin, 45 min, higher = more signal
# NADPH oxidase 5 (Homo sapiens), sequence (Q96PH1 whole entry, looked up): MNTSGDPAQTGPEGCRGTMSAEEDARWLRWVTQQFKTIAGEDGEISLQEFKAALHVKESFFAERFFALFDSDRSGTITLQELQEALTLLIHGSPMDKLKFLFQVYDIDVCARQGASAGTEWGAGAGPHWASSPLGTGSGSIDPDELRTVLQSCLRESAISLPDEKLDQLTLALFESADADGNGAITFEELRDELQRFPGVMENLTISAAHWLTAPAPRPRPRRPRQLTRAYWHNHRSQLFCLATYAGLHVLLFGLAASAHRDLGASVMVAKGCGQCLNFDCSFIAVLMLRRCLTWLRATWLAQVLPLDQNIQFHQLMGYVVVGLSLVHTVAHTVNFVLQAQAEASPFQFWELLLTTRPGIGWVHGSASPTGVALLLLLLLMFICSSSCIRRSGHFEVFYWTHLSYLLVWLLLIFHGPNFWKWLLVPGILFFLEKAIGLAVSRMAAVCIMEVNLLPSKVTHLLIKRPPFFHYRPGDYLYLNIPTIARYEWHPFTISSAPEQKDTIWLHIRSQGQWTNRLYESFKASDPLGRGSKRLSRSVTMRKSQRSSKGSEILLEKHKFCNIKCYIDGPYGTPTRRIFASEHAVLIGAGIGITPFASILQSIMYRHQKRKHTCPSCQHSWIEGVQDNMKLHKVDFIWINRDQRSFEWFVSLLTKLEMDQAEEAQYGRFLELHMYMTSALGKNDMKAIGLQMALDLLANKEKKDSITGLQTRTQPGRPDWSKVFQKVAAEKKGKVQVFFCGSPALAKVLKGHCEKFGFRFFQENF
# NADPH oxidase 2 (Homo sapiens), sequence (P04839 whole entry, looked up): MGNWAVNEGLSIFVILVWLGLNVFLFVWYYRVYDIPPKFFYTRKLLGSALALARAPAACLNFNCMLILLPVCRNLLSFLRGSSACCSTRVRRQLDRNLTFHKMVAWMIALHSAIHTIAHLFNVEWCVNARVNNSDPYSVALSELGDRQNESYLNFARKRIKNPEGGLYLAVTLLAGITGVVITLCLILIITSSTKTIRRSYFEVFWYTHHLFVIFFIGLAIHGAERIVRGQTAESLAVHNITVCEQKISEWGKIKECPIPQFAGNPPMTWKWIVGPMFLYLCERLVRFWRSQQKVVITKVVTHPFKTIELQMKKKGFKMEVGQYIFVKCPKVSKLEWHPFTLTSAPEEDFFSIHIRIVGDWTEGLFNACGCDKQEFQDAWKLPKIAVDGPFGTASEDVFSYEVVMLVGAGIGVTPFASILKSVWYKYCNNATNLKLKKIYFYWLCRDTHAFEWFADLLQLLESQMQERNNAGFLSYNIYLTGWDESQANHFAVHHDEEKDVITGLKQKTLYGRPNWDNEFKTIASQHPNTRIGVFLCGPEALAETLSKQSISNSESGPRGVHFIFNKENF
# NADPH oxidase 4 (Homo sapiens), sequence (Q9NPH5 whole entry, looked up): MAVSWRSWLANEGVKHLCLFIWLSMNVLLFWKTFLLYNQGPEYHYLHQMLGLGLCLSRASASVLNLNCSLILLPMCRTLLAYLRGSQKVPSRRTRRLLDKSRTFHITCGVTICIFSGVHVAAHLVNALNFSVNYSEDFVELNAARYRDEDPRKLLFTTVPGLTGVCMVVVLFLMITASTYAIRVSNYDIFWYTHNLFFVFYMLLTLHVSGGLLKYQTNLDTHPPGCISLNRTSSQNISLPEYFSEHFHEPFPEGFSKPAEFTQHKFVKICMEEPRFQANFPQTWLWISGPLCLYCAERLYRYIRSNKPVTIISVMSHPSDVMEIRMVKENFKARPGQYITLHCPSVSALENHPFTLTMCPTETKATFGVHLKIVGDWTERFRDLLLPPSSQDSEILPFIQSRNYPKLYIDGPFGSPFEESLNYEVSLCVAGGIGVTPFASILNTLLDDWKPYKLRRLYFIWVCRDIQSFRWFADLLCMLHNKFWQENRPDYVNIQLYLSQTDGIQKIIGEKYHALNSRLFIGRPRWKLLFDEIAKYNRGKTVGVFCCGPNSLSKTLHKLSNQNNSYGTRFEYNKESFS
Compound,z-score [1],composite z-score [2],z-score [3],z-score [4],z-score [5],z-score [6],z-score [7],z-score [8],z-score [9],z-score [10]
Cc1ccc(S[C@]2(C(=O)NCC(C)C)CC(=O)N(C3Cc4ccccc4C3)[C@@H]2c2ccc(CO)cc2I)cc1,-0.715 (inactive),-0.192,2.92 (inactive),0.768 (inactive),0.708 (inactive),0.475 (inactive),-0.447,1.25 (inactive),0.0492 (inactive),1.47
C[C@@]12COC[C@]13C=C(Br)[C@H](C2)[C@@]1(CO1)C3=O,-0.745 (inactive),-0.0003,-0.526 (inactive),-0.0824 (inactive),-0.347 (inactive),-0.161 (inactive),-0.788,0.51 (inactive),0.527 (inactive),0.119
CCOC(=O)C1=CCC(c2ccco2)N(S(=O)(=O)c2ccc(C)cc2)C1 (stereo not given),0.323 (inactive),0.247,9.57 (active),1.24 (inactive),0.252 (inactive),0.731 (inactive),0.406,-0.176 (inactive),-1.26 (inactive),0.758
CCCNC(=O)[C@@]1(Sc2ccc(C)cc2)CC(=O)N(C(C)C)[C@@H]1c1ccc(CO)cc1I,-0.236 (inactive),-0.0046,5.82 (inactive),0.424 (inactive),0.0627 (inactive),0.108 (inactive),-0.198,2.46 (inactive),-2.43 (inactive),0.276
CN1C(=O)C2C=CC(C(O)c3cc(C(F)(F)F)cc(C(F)(F)F)c3)N(Nc3ccccc3)C2C1=O (stereo not given),-1.07 (inactive),0.0341,0.277 (inactive),0.301 (inactive),-0.753 (inactive),0.797 (inactive),-0.77,-1.59 (inactive),-4.95 (inactive),-1.99
[N-]=[N+]=NCc1ccccc1C[C@@]1(C(=O)N2CCCCC2)N=C(c2ccc(OCCCO)cc2)O[C@@H]1c1ccccc1CN=[N+]=[N-],0.464 (inactive),0.254,27.5 (active),19.6 (active),3.4 (inactive),2.31 (inactive),-0.276,-1.29 (inactive),-0.467 (inactive),-0.859
COCCOC(=O)N1C(=O)[C@@]2(c3cc(C#CCC(C(=O)OC)C(=O)OC)ccc31)[C@H](c1ccc(OCCO)cc1)N1[C@H](c3ccccc3)[C@H](c3ccccc3)OC(=O)[C@H]1[C@@H]2C(=O)Nc1nc2ccccc2s1,2.25 (inactive),0.129,4.99 (inactive),2.47 (inactive),0.924 (inactive),2.21 (inactive),0.0091,0.892 (inactive),0.647 (inactive),0.93
C#C[C@@H](CC)O[Si](C#CCCCC#N)(C(C)C)C(C)C,0.527 (inactive),-0.117,1.58 (inactive),1.14 (inactive),0.186 (inactive),0.676 (inactive),-0.336,1.03 (inactive),-0.222 (inactive),1.31
CCCC=C(CCC)[C@@H](NC(=O)CCc1ccccc1)c1ccc(C(F)(F)F)cc1,-1.56 (inactive),0.73,1.71 (inactive),0.542 (inactive),1.8 (inactive),1.01 (inactive),0.697,-0.975 (inactive),-1.6 (inactive),2.78
COc1ccc([Si](C)(C)[C@H]2[C@H](CCO)O[C@@]3(C(=O)N(Cc4ccccc4)c4ccc(N5C(=O)c6ccccc6Oc6ccccc65)cc43)[C@@H]2C)cc1,0.503 (inactive),0.121,3.46 (inactive),1.45 (inactive),0.354 (inactive),1.19 (inactive),0.314,-1.35 (inactive),1.42 (inactive),0.269
COC(=O)C(CC#Cc1ccc2c(c1)[C@]1(C(=O)N2)[C@H](C(=O)Nc2nc3ccccc3s2)[C@H]2C(=O)O[C@H](c3ccccc3)[C@H](c3ccccc3)N2[C@@H]1c1ccc(OCCO)cc1)C(=O)OC,2.65 (inactive),0.5,5.91 (inactive),0.782 (inactive),0.299 (inactive),-1.27 (inactive),1.76,1.1 (inactive),0.326 (inactive),0.613
CN(C)C(=O)[C@@]1(Cc2ccccc2N=[N+]=[N-])N=C(c2ccc(OCCCO)cc2)O[C@H]1c1ccccc1,-0.369 (inactive),0.465,25.7 (active),12.4 (active),2.85 (inactive),1.94 (inactive),-0.482,-3.93 (inactive),0.711 (inactive),-2.45
COc1cc(NN2C(C(O)C3CCCCC3)C=CC3C(=O)N(c4ccccc4)C(=O)C32)cc(OC)c1OC (stereo not given),-1.02 (inactive),-0.441,1.73 (inactive),-0.35 (inactive),1.36 (inactive),-1.16 (inactive),1.37,-3.07 (inactive),-5.15 (inactive),-5.24
COc1ccc(C#Cc2ccc3c(c2)[C@]2(C(=O)N3)[C@H](c3ccc(OCCO)cc3)N3[C@H](c4ccccc4)[C@H](c4ccccc4)OC(=O)[C@H]3[C@@H]2C(=O)N2CCc3cc(OC)c(OC)cc3C2)cc1,-0.433 (inactive),-0.261,3.24 (inactive),2.77 (inactive),1.15 (inactive),1.1 (inactive),-0.298,0.661 (inactive),0.621 (inactive),0.27
CCN(CC)c1ccc(N2CC=CC34O[C@@H]5C=CCCOC(=O)C5[C@H]3C(=O)N(CCO)[C@@H]4C2=O)cc1 (stereo not given in full),0.286 (inactive),-0.155,1.03 (inactive),0.537 (inactive),0.836 (inactive),0.159 (inactive),-0.616,0.697 (inactive),-0.513 (inactive),1.11
COCCOC(=O)N1C(=O)[C@@]2(c3ccccc31)[C@H](c1ccc(OCCO)cc1)N1[C@H](c3ccccc3)[C@H](c3ccccc3)OC(=O)[C@H]1[C@@H]2C(=O)N1CCCCCCC1,-0.906 (inactive),2.77,22.8 (active),7.62 (inactive),0.586 (inactive),1.64 (inactive),-0.0785,0.918 (inactive),0.901 (inactive),1.33
O=C(CS)NCCCCCNC(=O)[C@@H]1C[C@@H]2C(=O)N[C@@H](Cc3ccccc3)C(=O)N2[C@@H]1c1cccc(OCCO)c1,-0.145 (inactive),-1.01,2.5 (inactive),0.148 (inactive),-0.395 (inactive),-0.0429 (inactive),-0.16,1.73 (inactive),0.924 (inactive),0.226
Cc1cccc([C@H]2C[C@H]3C(I)=C[C@@H]2C(=O)[C@]32CO2)c1,-0.894 (inactive),-0.0559,-0.0459 (inactive),0.0962 (inactive),0.0129 (inactive),-0.0624 (inactive),0.0314,-0.942 (inactive),-0.0919 (inactive),-0.835
COC(=O)C(CC#Cc1ccc2c(c1)[C@]1(C(=O)N2)[C@H](c2ccc(O)cc2)N2[C@H](c3ccccc3)[C@H](c3ccccc3)OC(=O)[C@H]2[C@@H]1C(=O)N1CCCCCCC1)C(=O)OC,1.11 (inactive),1.69,0.53 (inactive),-1.11 (inactive),-0.677 (inactive),-2.43 (inactive),3.01,0.953 (inactive),0.181 (inactive),1.63
CCOC(=O)C1=CC[C@@H](c2ccccc2)N(S(=O)(=O)c2ccc(C)cc2)[C@H]1C=Cc1ccccc1,-1.11 (inactive),0.436,1.92 (inactive),1.12 (inactive),-0.684 (inactive),0.779 (inactive),-0.577,0.549 (inactive),-0.395 (inactive),0.884
C=C(/C(=C/C[C@H](OC(=O)c1ccncc1)c1ccccc1OCCO)c1cnc2ccccc2c1)C(C)C,-0.227 (inactive),0.313,11.1 (active),1.86 (inactive),1.41 (inactive),0.553 (inactive),0.125,-1.71 (inactive),-0.391 (inactive),-0.914
C=C(CCCC)C(=O)CC[C@@H](OC(=O)c1cccnc1)c1ccc(OCCO)cc1,-0.704 (inactive),0.178,20.2 (active),4.63 (inactive),-0.367 (inactive),0.774 (inactive),-0.58,-1.3 (inactive),-0.918 (inactive),-1.39
COc1ccc(C(O)C2C=CC3C(=O)N(c4ccccc4)C(=O)C3N2Nc2ccc(C(C)C)cc2)c2ccccc12 (stereo not given),-0.534 (inactive),0.4,1.68 (inactive),1.35 (inactive),0.155 (inactive),1.27 (inactive),-1.09,0.373 (inactive),-2.59 (inactive),-3.17
COCCCNC(=O)[C@@]1(c2ccc([N+](=O)[O-])cc2)CC(=O)N(CC23CC4CC(CC(C4)C2)C3)[C@@H]1c1ccc(CO)cc1I,-0.355 (inactive),0.082,24 (active),8.65 (active),2.5 (inactive),2.31 (inactive),-0.0623,2.08 (inactive),-1.02 (inactive),-0.233
CCOC(=O)C[C@H]1[C@H](OC(=O)c2ccc(C(=O)c3ccccc3)cc2)[C@@H](NC(=O)CC(C)C)c2cc(OCCCO)ccc2N1C(=O)Cc1ccc(OC)cc1,0.23 (inactive),0.243,4.38 (inactive),0.351 (inactive),-0.0495 (inactive),0.0625 (inactive),-0.174,-0.354 (inactive),0.528 (inactive),0.522
